Reference: PubChem BioAssay AID652192 (Johns Hopkins Ion Channel Center, 2013)
Potency and affinity values are given separately. Activity calls are given as the source filed them.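 How the source made its calls: active means peak inhibition of the KCNQ2 potassium channel over 30% at some tested dose, with a fitted dose response curve; inactive means no inhibition at any dose, or no curve fitted.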

These compounds were tested against Potassium voltage-gated channel subfamily KQT member 2 (Rattus norvegicus) (UniProt O88943) (assay: block of rat KCNQ2 potassium channel – cell-based, FluxOR thallium flux, concentration-response, selectivity assay for TASK1 inhibitor project, SAR follow-up (AID 652192)). Conditions: KCNQ2 cell line, FluxOR thallium flux fluorescence; series mostly up to 30 µM.
Chain of Potassium voltage-gated channel subfamily KQT member 2 (Rattus norvegicus) (O88943 whole entry, looked up): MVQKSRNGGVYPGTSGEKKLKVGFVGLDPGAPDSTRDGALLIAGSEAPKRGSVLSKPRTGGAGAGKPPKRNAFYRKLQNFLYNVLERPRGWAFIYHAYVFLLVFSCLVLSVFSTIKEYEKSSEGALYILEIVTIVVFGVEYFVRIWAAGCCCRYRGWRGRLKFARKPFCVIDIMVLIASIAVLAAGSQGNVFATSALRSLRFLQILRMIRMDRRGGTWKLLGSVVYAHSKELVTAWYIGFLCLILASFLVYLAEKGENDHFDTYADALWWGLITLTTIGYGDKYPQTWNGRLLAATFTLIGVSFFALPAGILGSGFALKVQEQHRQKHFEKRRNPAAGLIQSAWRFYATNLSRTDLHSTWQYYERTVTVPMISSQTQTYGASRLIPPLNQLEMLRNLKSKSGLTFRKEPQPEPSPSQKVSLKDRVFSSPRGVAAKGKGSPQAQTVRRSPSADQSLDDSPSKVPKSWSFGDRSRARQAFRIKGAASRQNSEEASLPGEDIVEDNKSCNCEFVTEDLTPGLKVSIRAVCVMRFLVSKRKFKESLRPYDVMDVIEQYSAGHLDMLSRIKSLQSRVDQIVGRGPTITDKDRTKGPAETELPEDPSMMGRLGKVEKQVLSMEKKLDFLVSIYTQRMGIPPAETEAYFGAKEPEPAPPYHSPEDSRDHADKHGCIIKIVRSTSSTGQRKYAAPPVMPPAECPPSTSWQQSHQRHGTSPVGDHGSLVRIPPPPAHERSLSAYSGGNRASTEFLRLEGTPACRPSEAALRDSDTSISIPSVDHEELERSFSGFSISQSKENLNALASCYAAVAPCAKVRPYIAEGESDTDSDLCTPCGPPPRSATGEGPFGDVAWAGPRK
For CCOc1ccccc1NC(=O)c1cccc(NC(=O)c2ccccc2)c1, the outcome was “inactive”.
With Cc1cccc(C(=O)Nc2cccc(NC(=O)c3ccccc3OC(F)(F)F)c2)c1 the outcome was “inactive”.
Cc1cccc(C(=O)Nc2cccc(NC(=O)c3ccccc3OCC(C)C)c2)c1 was tested, and the outcome was “inactive”.
In the case of Cc1cccc(C(=O)Nc2cccc(NC(=O)c3cccc(C(F)(F)F)c3)c2)c1, the outcome is reported as “inactive”.
For CCCC(=O)C1CCN(c2ncnc3c2CN(C(=O)c2ccc(-c4ccccc4)cc2)CC3)CC1, the outcome was “inactive”.
For CCOc1cccc(NC(=O)c2cccc(NC(=O)C3CCCC3)c2)c1, the outcome was “inactive”.
Cc1ccc(C(=O)Nc2cccc(NC(=O)c3ccccc3)c2)cc1 was tested, and the outcome was “inactive”.
For O=C(Nc1cccc(NC(=O)c2ccccn2)c1)c1ccccc1, the outcome was “inactive”.
In the case of O=C(Nc1cccc(NC(=O)c2ccccc2)c1)c1ccccc1, the outcome is reported as “inactive”.
For COc1ccc(C(=O)Nc2cccc(NC(=O)c3ccccc3)c2)cc1, the outcome was “inactive”.
COc1cccc(C(=O)Nc2cccc(NC(=O)c3ccccc3)c2)c1 was tested, and the outcome was “inactive”.
With COc1ccccc1C(=O)Nc1cc(NC(=O)c2ccccc2C(C)C)ccc1F the outcome was “inactive”.
In the case of COc1ccccc1NC(=O)c1cccc(NC(=O)c2ccccc2C(F)(F)F)c1, the outcome is reported as “inactive”.
For CCOc1ccccc1NC(=O)c1cccc(NC(=O)c2cccc(Cl)c2)c1, the outcome was “inactive”.
With Cc1cccc(C(=O)Nc2cccc(NC(=O)c3cccc(F)c3)c2)c1 the outcome was “inactive”.
With CCOc1ccccc1NC(=O)c1cccc(NC(=O)c2cccc(OC)c2)c1 the outcome was “inactive”.
For Cc1cccc(C(=O)Nc2cccc(NC(=O)c3cccc(Cl)c3)c2)c1, the outcome was “inactive”.
With Cc1cccc(C(=O)Nc2cccc(NC(=O)c3ccc(N(C)C)cc3)c2)c1 the outcome was “inactive”.
CCOc1ccccc1C(=O)Nc1cccc(NC(=O)c2ccccc2C(F)(F)F)c1 was tested, and the outcome was “inactive”.
In the case of Cc1ccccc1C(=O)Nc1cccc(NC(=O)c2ccccc2)c1, the outcome is reported as “inactive”.
CCOc1ccccc1C(=O)Nc1cccc(NC(=O)c2ccccc2OC)c1 was tested, and the outcome was “inactive”.
O=C(Nc1cccc(NC(=O)c2ccccc2C(F)(F)F)c1)c1ccccc1 was tested, and the outcome was “inactive”.
With COc1ccccc1C(=O)Nc1cccc(NC(=O)c2ccccc2OC)c1 the outcome was “inactive”.
For COc1ccccc1NC(=O)c1cccc(NC(=O)c2ccccc2)c1, the outcome was “inactive”.
With O=C(Nc1cccc(NC(=O)C2CCCCC2)c1)c1ccccc1 the outcome was “inactive”.
O=C(Nc1cccc(NC(=O)c2ccoc2)c1)c1ccccc1 was tested, and the outcome was “inactive”.
With Cc1cccc(C(=O)Nc2cccc(NC(=O)c3ccco3)c2)c1 the outcome was “inactive”.
In the case of COc1ccccc1C(=O)Nc1cccc(NC(=O)c2ccccc2C(C)C)c1, the outcome is reported as “inactive”.
For COc1ccccc1C(=O)Nc1cccc(NC(=O)c2ccccc2)c1, the outcome was “inactive”.
For CCOc1ccccc1NC(=O)c1cccc(NC(=O)c2cccc(C(F)(F)F)c2)c1, the outcome was “inactive”.
With CCOc1ccccc1NC(=O)c1cccc(NC(=O)C2CCCC2)c1 the outcome was “inactive”.
In the case of COc1ccccc1NC(=O)c1cccc(NC(=O)C2CCCCC2)c1, the outcome is reported as “inactive”.
In the case of CCOc1ccccc1NC(=O)c1cccc(NC(=O)c2ccc(Cl)cc2)c1, the outcome is reported as “inactive”.
